± gives the standard deviation.
Experiments:
[1] = test system: MILI (PIWIL2) piRISC loaded with piRNA #1 (26 nt); experiment: pre-steady-state target cleavage rate (min^-1); guide: piRNA #1 5'p-UGAGGUAGUAGGUUGUAUAGUAUCCA; higher = faster piRNA-guided slicing of the target; conditions: auxiliary factor: 500 nM mouse GTSF1;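 note: 1 nM active piRISC with 0.1 nM target library at 33 °C single turnover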
In short: (§1)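 Cleave-'n-Seq measured uncleaved targets by sequencing after a transcribed, DNA-blocked target RNA library […] was mixed with 1 nM active affinity-purified piRISC holding one synthetic guide, with or without 500 nM GTSF1 partner protein, at 33 °C in HEPES–potassium acetate buffer for 0–8 or 0–960 min. Counts were normalised to depth and to weakly complementary targets, three trials were pooled, and k3 was capped at 0.0001 min^-1. A burst-and-steady-state fit gave the pre-steady-state cleavage rate.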

[2] = test system: EfPiwi piRISC loaded with piRNA #1 (26 nt); experiment: pre-steady-state target cleavage rate (min^-1); auxiliary factor: 500 nM Ephydatia muelleri Gtsf1; guide: piRNA #1 5'p-UGAGGUAGUAGGUUGUAUAGUAUCCA; MIWI and MILI are mouse PIWI proteins and EfPiwi is from a freshwater sponge; tags in brackets are library labels; higher = faster piRNA-guided slicing of the target
In short: as §1

| Sequence | pre-steady-state target cleavage rate [1] | pre-steady-state target cleavage rate [2] |
| --- | --- | --- |
| GGAGAGGAUACUAUACAUCGUACUACCUCA | 0.0374 ± 0.0069 | 0.00364 ± 0.0019 |
| GGAGACGAUACUAUACAACCUACUACCAUCA | 0.134 ± 0.013 | 0.00489 ± 0.002 |
| GGAGUCGAUACUAUACAACCUACUUCCUCA | 0.0291 ± 0.0072 | 0.00362 ± 0.0021 |
| GGAGACGAUACAAUACAUCCUACUACCUCA | 0.312 ± 0.016 | 0.00286 ± 0.0019 |
| GGAGACCAUACUAUACAACCUAUUACCUCA | 0.234 ± 0.019 | 0.0186 ± 0.0067 |
| GGAGACCUUAUCUAUACAACCUACUACCUCA | 0.115 ± 0.014 | 0.0368 ± 0.017 |
| GGAGAGGAUACUAGACAACCUACUACCUCA | 0.118 ± 0.01 | 0.0121 ± 0.0055 |
| GGAGACGAUACUAUACAACCUACUGCCUCA | 0.11 ± 0.015 | 0.00691 ± 0.0024 |
| GGAGACCAUAGUAUACAACCUACUACGUCA | 0.0462 ± 0.0097 | 0.00463 ± 0.0028 |
| GGAGAGGAUACUAUACAACCUACUACUUCA | 0.153 ± 0.015 | 0.121 ± 0.05 |
| GGAGACCUAACUAUACUACCUACUACCUCA | 0.125 ± 0.022 | 0.00314 ± 0.0024 |
| GGAGACCUAACUAUACAAACUACUACCUCA | 0.248 ± 0.025 | 0.0044 ± 0.0038 |
| GGAGAGGAUAUAUACAACCUACUACCUCA | 0.165 ± 0.014 | 0.00764 ± 0.0042 |
| GGAGACCUAUCUAUACACCCUACUACCUCA | 0.0257 ± 0.006 | 0.00728 ± 0.0037 |
| GGAGACGAUACUAUACAACCUAGCUACCUCA | 0.0598 ± 0.0083 | 0.00543 ± 0.0023 |
| GGAGACCAUGACUAUACAACCUACUACCUCA | 0.142 ± 0.021 | 0.0764 ± 0.029 |
| GGAGACCAUACUAUACAACCUUCUACGUCA | 0.00397 ± 0.0034 | 0.00387 ± 0.0029 |
| GGAGACCUAUCUUUUCAACCUACUACCUCA | 0.0272 ± 0.0082 | 0.00766 ± 0.0047 |
| GGAGUGGAUUACUAUACAACCUACUACCUCA | 0.154 ± 0.0078 | 0.00938 ± 0.0037 |
| GGAGACCUAACUAUACAACCUACUACCUGCA | 0.149 ± 0.034 | 0.0711 ± 0.039 |
| GGAGUGGAUACUAUACAUCCUACAACCUCA | 0.165 ± 0.014 | 0.00378 ± 0.0019 |
| GGAGACGAUACUAUAGAACCUACUUCCUCA | 0.0055 ± 0.0044 | 0.00251 ± 0.0022 |
| GGAGACCUUAGCUAUACAACCUACUACCUCA | 0.112 ± 0.015 | 0.0684 ± 0.027 |
| GGAGUGCAUACUAUACAACCUACUACGUCA | 0.0632 ± 0.0079 | 0.00318 ± 0.0018 |
| GGAGUGGAUACUAUACAACUUACUACCUCA | 0.0246 ± 0.0024 | 0.01 ± 0.0049 |
| GGAGAGGAUACUUUACAACCUACUACCACA | 0.152 ± 0.015 | 0.0019 ± 0.0011 |
| GGAGACGAUACUAUAGAACGUACUACCUCA | 0.0134 ± 0.0023 | 0.00177 ± 0.0015 |

| Sequence | pre-steady-state target cleavage rate [1] | pre-steady-state target cleavage rate [2] |
| --- | --- | --- |
| GGAGACGAUACUAUACAAGCUACUACCUGA | 0.202 ± 0.022 | 0.00333 ± 0.0015 |
| GGAGAGGAUACUAUACAACCUAGUACCUCA | 0.00636 ± 0.0033 | 0.00393 ± 0.0016 |
| GGAGACGAUACUAUUACAACCUACUACCUCA | 0.172 ± 0.011 | 0.0508 ± 0.019 |
| GGAGUGGAUACUAUACAACCUAGUACCUCA | 0.0508 ± 0.0096 | 0.00414 ± 0.0012 |
| GGAGACCAUAGUAUACAACCUACUACCUGA | 0.0652 ± 0.012 | 0.00396 ± 0.0018 |
| GGAGAGGAUAACUAUACAACCUACUACCUCA | 0.0525 ± 0.0054 | 0.104 ± 0.039 |
| GGAGAGGAUACUAUACAUCCUACUACCUCA | 0.28 ± 0.023 | 0.0116 ± 0.0055 |
| GGAGACCUUACUAUACAACCUAGUUCCUCA | 0.0143 ± 0.0048 | 0.00334 ± 0.0033 |
| GGAGUGGAUAUAUACAACCUACUACCUCA | 0.152 ± 0.01 | 0.0139 ± 0.0066 |
| GGAGACCUUACUAUACAACCUACUACCUA | 0.152 ± 0.018 | 0.0485 ± 0.018 |
| GGAGAGGAUACCUAUACAACCUACUACCUCA | 0.123 ± 0.027 | 0.0826 ± 0.033 |
| GGAGAGGAAACUAAACAACCUACUACCUCA | 0.229 ± 0.03 | 0.00466 ± 0.0036 |
| GGAGAGGAUACUAUACAACCUACAAGCUCA | 0.00476 ± 0.0031 | 0.00284 ± 0.0023 |
| GGAGACCAUACUAUACAACCAACUACGUCA | 0.00313 ± 0.003 | 0.00504 ± 0.004 |
| GGAGUGGAUAGUAUACAACCUUCUACCUCA | 0.0115 ± 0.0038 | 0.00338 ± 0.0021 |
| GGAGACCUUACUAUACAACCUACUACCUAA | 0.154 ± 0.019 | 0.00756 ± 0.0045 |
| GGAGACGAUACUAGUACAACCUACUACCUCA | 0.153 ± 0.013 | 0.0047 ± 0.0025 |
| GGAGACCAUACUUACAACCUACUACCUCA | 0.0658 ± 0.012 | 0.00861 ± 0.0046 |
| GGAGUGGAUACUAUACACCCUACUACCUCA | 0.0921 ± 0.0066 | 0.0673 ± 0.023 |
| GGAGUGGAUACUAUACAAGCUACUAGCUCA | 0.0419 ± 0.0091 | 0.00331 ± 0.0021 |
| GGAGUGGAUACUAUACAACGUACUACCACA | 0.0255 ± 0.0047 | 0.00371 ± 0.00099 |
| GGAGACCAUACUAUACAACCUACUACCUCU [g2:g23:cont:t1U] | 0.254 ± 0.024 | 1.45 ± 0.55 |
| GGAGACGAUACUAUAUCAACCUACUACCUCA | 0.123 ± 0.013 | 0.0198 ± 0.0082 |
| GGAGACGUUACUAUACAACCUACUACCACA | 0.191 ± 0.016 | 0.00242 ± 0.0022 |
| GGAGACCAUACCAUACAACCUACUACCUCA | 0.157 ± 0.027 | 0.107 ± 0.044 |
| GGAGACCUAUCUAUACAACCUGCUACCUCA | 0.0162 ± 0.0048 | 0.00697 ± 0.0045 |
| GGAGUGGAUACUAUACCAACCUACUACCUCA | 0.0424 ± 0.0067 | 0.0596 ± 0.021 |
